Active and inactive are the calls of the source.
Legend:
[1] = system: Plasmodium falciparum Sir2 (PF13_0152, Sir2A); test: pfSir2 binders on small-molecule microarrays, primary screen, biochemical, small-molecule microarray, 635 nm fluorescence (AID 1098); conditions: small-molecule microarray binding, fluorescence 635 nm; higher = more signal;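 further: score merges spot fluorescence intensity with its signal-to-noise ratio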
[2] = small-molecule microarray binders of probe aDKK1, primary screen, biochemical, biotinylated probe, 635/667 nm fluorescence (AID 1099); conditions: higher = more signal;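 further: score merges 667nm spot fluorescence with signal to noise across triplicate slides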
[3] = small-molecule microarray binders of probe aCHRDL2, primary screen, biochemical, biotinylated probe, 635/667 nm fluorescence (AID 1100); conditions: higher = more signal
[4] = splicing luciferase reporter signal modulators, primary screen, spliceosome inhibition project, cell-based, HEK293, splice +/- reporter (AID 1101); conditions: luminescence, 24 h, higher = more signal, called active from +8 up or from −8 down;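 further: HEK293 cells carrying a splicing-competent luciferase reporter gene; test concentration not given here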
[5] = target: Fibroblast growth factor 10 (Homo sapiens) (UniProt O15520); test: FGF10 binders on small-molecule microarrays, primary screen, biochemical, small-molecule microarray, 635 nm fluorescence (AID 1102); conditions: FGF10 binding, fluorescence 635 nm, higher = more signal
Fibroblast growth factor 10 (Homo sapiens), sequence (O15520 whole entry, looked up): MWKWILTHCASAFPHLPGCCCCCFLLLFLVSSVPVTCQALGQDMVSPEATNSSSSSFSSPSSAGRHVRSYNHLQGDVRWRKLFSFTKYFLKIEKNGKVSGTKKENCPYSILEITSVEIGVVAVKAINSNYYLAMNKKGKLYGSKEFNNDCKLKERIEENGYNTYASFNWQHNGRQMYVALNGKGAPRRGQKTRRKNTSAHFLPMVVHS

[6] = system: glycogen synthase kinase-3 (GSK3A per assay name; protocol says GSK3B); test: GSK3 binders on small-molecule microarrays, primary screen, biochemical, small-molecule microarray, 635 nm fluorescence, GSK3A (AID 1103); conditions: small-molecule microarray binding, fluorescence 635 nm; higher = more signal; further: the record names both GSK3A and GSK3B
[7] = target: Epidermal growth factor receptor (Homo sapiens) (UniProt P00533); test: EGFR binders on small-molecule microarrays, primary screen, biochemical, small-molecule microarray, 635 nm fluorescence (AID 1104); conditions: EGFR binding, higher = more signal;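 further: score merges 667 nm emission intensity with spot signal to noise over triplicate slides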
Epidermal growth factor receptor (Homo sapiens), sequence (P00533 whole entry, looked up): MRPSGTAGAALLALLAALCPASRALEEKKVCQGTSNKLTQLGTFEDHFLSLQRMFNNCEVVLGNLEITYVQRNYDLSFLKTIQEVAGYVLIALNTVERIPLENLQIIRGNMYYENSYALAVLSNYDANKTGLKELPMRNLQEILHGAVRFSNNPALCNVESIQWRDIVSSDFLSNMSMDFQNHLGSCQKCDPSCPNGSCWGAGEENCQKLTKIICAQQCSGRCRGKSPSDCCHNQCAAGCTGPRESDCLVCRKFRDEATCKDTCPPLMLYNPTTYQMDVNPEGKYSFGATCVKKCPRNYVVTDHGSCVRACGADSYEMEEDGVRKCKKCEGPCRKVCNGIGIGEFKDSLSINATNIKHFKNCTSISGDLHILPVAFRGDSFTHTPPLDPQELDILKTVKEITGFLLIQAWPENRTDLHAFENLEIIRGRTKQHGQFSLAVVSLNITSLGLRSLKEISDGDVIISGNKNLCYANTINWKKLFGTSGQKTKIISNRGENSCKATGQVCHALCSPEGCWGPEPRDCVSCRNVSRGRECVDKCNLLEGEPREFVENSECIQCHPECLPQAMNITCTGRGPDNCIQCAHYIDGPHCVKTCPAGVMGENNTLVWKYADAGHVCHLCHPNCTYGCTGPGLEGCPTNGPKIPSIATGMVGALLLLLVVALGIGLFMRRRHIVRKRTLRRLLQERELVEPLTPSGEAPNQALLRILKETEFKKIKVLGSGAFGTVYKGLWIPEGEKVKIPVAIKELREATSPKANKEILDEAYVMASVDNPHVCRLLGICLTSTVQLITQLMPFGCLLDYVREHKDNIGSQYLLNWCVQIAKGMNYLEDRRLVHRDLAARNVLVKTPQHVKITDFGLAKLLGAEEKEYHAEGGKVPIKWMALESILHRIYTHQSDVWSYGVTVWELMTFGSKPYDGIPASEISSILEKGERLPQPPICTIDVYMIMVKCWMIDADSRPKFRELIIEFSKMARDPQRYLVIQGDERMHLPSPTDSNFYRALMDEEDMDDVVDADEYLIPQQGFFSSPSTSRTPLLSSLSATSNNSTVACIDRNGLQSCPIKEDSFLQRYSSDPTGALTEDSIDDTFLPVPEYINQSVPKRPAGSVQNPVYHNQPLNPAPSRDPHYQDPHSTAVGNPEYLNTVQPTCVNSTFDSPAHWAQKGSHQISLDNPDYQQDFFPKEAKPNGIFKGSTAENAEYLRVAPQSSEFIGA

[8] = target: Follistatin-related protein 3 (Homo sapiens) (UniProt O95633); test: FSTL3 binders on small-molecule microarrays, primary screen, biochemical, small-molecule microarray, 635 nm fluorescence (AID 1105); conditions: FSTL3 binding, higher = more signal;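 further: score merges emission near 667 nm and signal to noise per printed spot across three slides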
Follistatin-related protein 3 (Homo sapiens), sequence (O95633 whole entry, looked up): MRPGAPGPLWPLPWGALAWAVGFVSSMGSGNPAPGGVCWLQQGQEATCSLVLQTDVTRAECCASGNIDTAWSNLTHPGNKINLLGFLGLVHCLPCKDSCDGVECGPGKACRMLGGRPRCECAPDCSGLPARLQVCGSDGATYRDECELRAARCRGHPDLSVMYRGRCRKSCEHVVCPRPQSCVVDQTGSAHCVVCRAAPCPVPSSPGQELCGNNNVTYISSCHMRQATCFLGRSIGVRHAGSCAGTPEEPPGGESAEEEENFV

[9] = target: Dickkopf-related protein 1 (Homo sapiens) (UniProt O94907); test: DKK1 binders on small-molecule microarrays, primary screen, biochemical, small-molecule microarray, 635 nm fluorescence scan (AID 1106); conditions: DKK1 binding, higher = more signal;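 further: score merges emission near 667 nm with signal to noise over three replicate slides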
Dickkopf-related protein 1 (Homo sapiens), sequence (O94907 whole entry, looked up): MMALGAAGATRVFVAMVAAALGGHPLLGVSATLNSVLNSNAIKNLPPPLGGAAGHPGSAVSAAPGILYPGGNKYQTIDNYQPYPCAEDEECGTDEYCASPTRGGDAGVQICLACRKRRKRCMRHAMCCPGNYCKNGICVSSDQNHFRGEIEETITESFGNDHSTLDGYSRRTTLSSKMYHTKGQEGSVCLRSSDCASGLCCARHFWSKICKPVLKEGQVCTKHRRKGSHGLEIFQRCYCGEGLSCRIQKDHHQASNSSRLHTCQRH

[10] = system: Inhibin beta A chain (activin A); test: INHBA (activin A) binders on microarrays, primary screen, biochemical, small-molecule microarray, 635 nm fluorescence scan (AID 1107); conditions: small-molecule microarray binding, higher = more signal;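 further: mouse activin A protein probed at 4.33 µg/mL on printed slides; score merges bound-protein fluorescence near 667 nm with spot signal-to-noise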
[11] = system: Human papillomavirus type 1a protein E7 (residues 44-93); test: HPV1a E7 fragment binders on microarrays, primary screen, biochemical, small-molecule microarray, residues 44-93, 635 nm fluorescence (AID 1108); conditions: small-molecule microarray binding, fluorescence 635 nm; higher = more signal;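 further: E7 fragment applied at 1 µg/mL in TBST for 1 h at 4 C; score combines spot fluorescence with its signal to noise ratio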
[12] = modulators of HCV replicon luciferase signal, primary screen, HCV replication inhibitor project, Huh7 cells, luciferase reporter (AID 1109); conditions: 48 h, higher = more signal;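 further: huh7 hepatoma cells harbouring a luciferase neomycin HCV replicon reporter; luciferase luminescence as measure of HCV replicon replication; test concentration not given here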
[13] = target: Left-right determination factor 2 (Homo sapiens) (UniProt O00292); test: LEFTY2 binders on small-molecule microarrays, primary screen, biochemical, small-molecule microarray, 635 nm fluorescence scan (AID 1110); conditions: LEFTY2 binding, higher = more signal
Left-right determination factor 2 (Homo sapiens), sequence (O00292 whole entry, looked up): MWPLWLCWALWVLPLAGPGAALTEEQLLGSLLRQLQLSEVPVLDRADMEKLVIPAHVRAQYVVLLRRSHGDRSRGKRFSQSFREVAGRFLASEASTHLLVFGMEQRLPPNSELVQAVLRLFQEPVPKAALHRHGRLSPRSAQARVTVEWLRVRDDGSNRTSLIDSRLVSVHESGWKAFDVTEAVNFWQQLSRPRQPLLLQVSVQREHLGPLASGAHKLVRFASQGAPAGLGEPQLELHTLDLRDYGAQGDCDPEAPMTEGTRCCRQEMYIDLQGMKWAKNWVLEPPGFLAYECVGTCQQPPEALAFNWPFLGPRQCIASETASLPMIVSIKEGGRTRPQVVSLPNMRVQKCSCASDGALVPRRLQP

[14] = target: Calmodulin-1 (Homo sapiens) (UniProt P0DP23); test: CALM1 binders on microarrays, EGTA buffer, profiling panel, biochemical, small-molecule microarray, Cy5-labelled CALM1 (AID 1111); conditions: Cy5-CALM1 binding fluorescence, higher = more signal;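 further: labelled calmodulin applied in Tris saline Tween buffer holding calcium plus EGTA and DTT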
[15] = target: Calmodulin-1 (Homo sapiens) (UniProt P0DP23); test: calcium-bound CALM1 binders on microarrays, profiling panel, artefact control for SMM control-protein annotation, biochemical, small-molecule microarray, Cy5-labelled CALM1, plus calcium (AID 1112); conditions: Cy5-CALM1 binding fluorescence, higher = more signal;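 further: score merges spot fluorescence with signal to noise from triplicate slides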
[16] = small-molecule microarray binders of probe aWnt5a, primary screen, biochemical, biotinylated probe, 635/667 nm fluorescence (AID 1113); conditions: higher = more signal;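 further: score merges 667 nm fluorescence intensity with signal-to-noise per printed feature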
[17] = small-molecule microarray binders of probe aShh, primary screen, biochemical, biotinylated probe, 635/667 nm fluorescence (AID 1114); conditions: higher = more signal;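 further: probe is biotin-labelled aShh protein from a stem cell growth factor screen; measures binding of labelled protein to compounds printed on the slide; score merges feature fluorescence at 667 nm with signal-to-noise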
[18] = small-molecule microarray binders of probe aNog, primary screen, biochemical, biotinylated probe, 635/667 nm fluorescence (AID 1115); conditions: higher = more signal;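 further: probe is biotinylated aNog protein used at 0.15 µg/mL for 1 h at 4 C; z-score combines 667 nm fluorescence of each spot with its signal to noise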
[19] = target: Torsin-1A-interacting protein 1 (Homo sapiens) (UniProt Q5JTV8); test: LAP1 binders from COS7 cell lysate, primary screen, small-molecule microarray, 635/667 nm fluorescence (AID 1116); conditions: COS7-hLAP1 lysate binding, 635 nm fluorescence, higher = more signal
Torsin-1A-interacting protein 1 (Homo sapiens), sequence (Q5JTV8 whole entry, looked up): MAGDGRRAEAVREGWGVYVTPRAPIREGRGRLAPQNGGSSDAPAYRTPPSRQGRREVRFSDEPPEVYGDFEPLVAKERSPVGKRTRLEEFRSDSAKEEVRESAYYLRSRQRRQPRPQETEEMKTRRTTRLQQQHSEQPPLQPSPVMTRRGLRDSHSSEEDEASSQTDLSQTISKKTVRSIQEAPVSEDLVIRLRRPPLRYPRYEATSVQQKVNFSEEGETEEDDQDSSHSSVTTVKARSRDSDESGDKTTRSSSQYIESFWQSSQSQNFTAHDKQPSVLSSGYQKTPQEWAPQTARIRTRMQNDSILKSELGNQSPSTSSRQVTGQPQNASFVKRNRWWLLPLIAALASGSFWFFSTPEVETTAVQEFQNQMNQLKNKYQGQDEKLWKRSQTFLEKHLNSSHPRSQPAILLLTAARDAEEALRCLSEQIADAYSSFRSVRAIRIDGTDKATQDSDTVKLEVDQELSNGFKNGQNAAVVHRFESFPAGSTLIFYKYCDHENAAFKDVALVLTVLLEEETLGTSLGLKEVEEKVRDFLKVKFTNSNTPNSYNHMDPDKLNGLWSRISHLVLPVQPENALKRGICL

[20] = target: Alpha-bungarotoxin (Bungarus multicinctus) (UniProt P60615); test: alpha-bungarotoxin binders on microarray, profiling panel, artefact control for SMM control protein annotation, biochemical, small-molecule microarray, Alexa647 label, 635/667 nm fluorescence (AID 1117); conditions: alpha-BTX-A647 binding fluorescence, higher = more signal
Alpha-bungarotoxin (Bungarus multicinctus), sequence (P60615 whole entry, looked up): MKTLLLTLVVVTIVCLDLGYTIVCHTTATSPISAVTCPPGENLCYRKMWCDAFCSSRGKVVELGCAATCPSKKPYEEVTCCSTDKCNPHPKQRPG

Row | SMILES | composite z-score [1] | composite z-score [2] | composite z-score [3] | z-score [4] | composite z-score [5] | composite z-score [6] | composite z-score [7] | composite z-score [8] | composite z-score [9] | composite z-score [10] | composite z-score [11] | z-score [12] | composite z-score [13] | composite z-score [14] | composite z-score [15] | composite z-score [16] | composite z-score [17] | composite z-score [18] | composite z-score [19] | composite z-score [20]
1 | COc1ccc([C@H]2C[C@H]3C(I)=C[C@@H]2C(=O)[C@]32CO2)cc1 | 0.802 | 0.168 | -0.206 | -0.568 (inactive) | 0.66 | -0.611 | -0.0989 | 0.926 | 0.726 | 0.508 | -1.2 | -3.32 | 0.178 | -0.978 | -1.53 | -0.222 | -0.407 | -0.1 | 0.498 | 0.957
2 | CN(C)CCCCCCNC(=O)[C@@H]1C[C@@H]2C(=O)N[C@@H](CCCC[N+](C)(C)C)C(=O)N2[C@@H]1c1ccc(O)cc1 | 0.626 | -0.0429 | -0.397 | -0.0575 (inactive) | 0.421 | 0.467 | -0.144 | 0.0663 | 1.61 | -0.181 | -1.27 | 1.61 | 0.839 | -1.01 | -0.702 | -0.216 | -0.358 | -0.277 | 0.964 | 0.257
3 | COC(=O)[C@@]1(Cc2ccccc2)[C@H]2c3cc(C(=O)N4CCCC4)n(Cc4ccc(O)c(OC)c4)c3C[C@H]2CN1C(=O)c1ccccc1 | 0.117 | 0.611 | 1.08 | -2.95 (inactive) | 0.253 | 0.632 | -0.527 | 0.202 | -0.817 | 0.939 | 1.35 | -1.7 | -0.943 | 0.556 | 0.0466 | 0.288 | 1.14 | 1.11 | 0.53 | -0.142
4 | O[C@@H](Cc1ccccc1)[C@@H](/C=C/C1CC1)NCc1cccc(Cl)c1 | 1.2 | 0.081 | 1.31 | -0.944 (inactive) | -1.46 | -0.638 | -1.14 | -0.78 | -1.61 | 0.157 | -0.597 | -4.47 | -1.4 | -0.863 | -0.133 | -0.197 | -0.206 | -0.402 | -0.737 | -0.801
5 | O=C1NC(=O)C2C1C=CC(C(O)c1ccc(-c3ccccc3)s1)N2Nc1ccc(Cl)cc1Cl (stereo not given) | 1.02 | -0.214 | 0.956 | 0.624 (inactive) | 0.227 | 0.508 | 0.112 | 0.992 | -0.729 | 0.959 | 1.29 | 1.7 | -0.114 | 1.65 | 1.03 | 0.1 | 0.213 | -0.358 | 0.712 | 1.06
6 | COCCOC(=O)N1C(=O)[C@@]2(c3cc(C#CC4(O)CCCCCC4)ccc31)[C@H](c1ccccc1OCCO)N1[C@H](c3ccccc3)[C@H](c3ccccc3)OC(=O)[C@H]1[C@@H]2C(=O)N1CCc2cc(OC)c(OC)cc2C1 | 1.09 | 0.0591 | 0.179 | 0.202 (inactive) | 0.99 | 0.929 | 0.345 | 0.528 | 0.0815 | -0.0614 | 1.43 | -2.42 | 0.21 | 1.26 | 0.57 | -0.0704 | -0.0289 | 0.268 | 1.24 | 1.97
7 | CCCC[C@H]1C[C@@H]1[C@@H]1N(P(=O)(c2ccccc2)c2ccccc2)C[C@@](O)(c2ccccc2)CC12CC2 | 0.17 | 1.12 | 1.28 | -0.644 (inactive) | -0.295 | 0.0826 | -0.678 | 0.21 | -1.51 | 0.973 | 0.713 | -2.71 | -1.06 | 1.96 | 1.03 | 0.145 | 0.149 | -0.753 | 0.727 | 0.217
8 | COc1ccc(C(O)C2C=CC3C(=O)N(C)C(=O)C3N2NC(=O)OC(C)(C)C)c2ccccc12 (stereo not given) | 1.47 | 0.578 | 1.01 | 1.41 (inactive) | 1.16 | 1.27 | 0.138 | 1.32 | -0.557 | 0.441 | 1.5 | -1.45 | -0.107 | 1.56 | 0.47 | 0.246 | 0.275 | 1.8 | 0.163 | 1.17
9 | COc1cc2c(cc1O)C(c1cccs1)N(Cc1cccc(OC(F)(F)F)c1)CC2 (stereo not given) | 1.77 | -0.293 | 0.154 | 0.965 (inactive) | -0.153 | -0.0228 | -0.0017 | 0.105 | -0.183 | 1.41 | 1.14 | -1.75 | 0.0446 | 0.0759 | -0.194 | -0.0545 | -0.0709 | 0.0953 | 0.0117 | 0.422
10 | O=C1O[C@H](c2ccccc2)[C@H](c2ccccc2)N2[C@H]1[C@@H](C(=O)NC[C@H](O)c1ccccc1)[C@]1(C(=O)Nc3ccc(C#CC4=CCCCC4)cc31)[C@H]2c1ccccc1OCCO | 0.312 | 0.697 | 0.722 | -1.74 (inactive) | 0.439 | 1.13 | 0.208 | 0.627 | 0.359 | 1.06 | 1.06 | -3.16 | 0.155 | 1.42 | 0.944 | 0.0101 | 0.328 | 0.157 | 1.02 | 1.7
11 | CC(C)C(=C=CC[C@H](O)c1ccc(CO)o1)CCO | 0.458 | -0.288 | -0.471 | 0.241 (inactive) | 0.494 | 0.621 | -0.115 | 0.402 | 0.0097 | 0.411 | 1.21 | -1.12 | -0.0171 | -0.26 | -0.649 | -0.15 | -0.0793 | -0.0827 | 0.843 | 0.963
